Structures are written as SMILES. Results filed as inconclusive are left out. Active and inactive are the calls of the source. Calls follow the shape of the dose curve; as a rule, active = well fitted cell-killing curve with a large enough effect in the repeat runs; inconclusive = weak or mixed curves, or effect the other way; inactive = no such curve, though single readings can be large or run the other way.
% is scaled to controls: 0 for no effect and ±100 for the full control effect.

One experiment is described as follows: qHTS assay to identify small molecule antagonists of the glucocorticoid receptor (GR) signaling pathway - cell viability counter screen (AID 720693). Also: nearly all actives have a fitted effect of over 55% in size. As to conditions: GR-bla HeLa viability, CellTiter-Glo luminescence, 18 h, with 5 nM dexamethasone present; series mostly up to 58.5 µM; viability change, negative = cytotoxic: at the top concentration. On the technique in general: In qHTS, concentration-response curves come from the screen itself.
Turning to `O=C(O)c1ccccc1-n1cc(C(=O)O)c(=O)c2cc(Nc3c(F)cc(F)cc3Cl)c(Cl)cc21`, the “viability change, negative = cytotoxic” value was -1.49% (inactive).
For the compound `O=C1c2ccccc2C(=O)C1c1ccc2cc(S(=O)(=O)O)cc(S(=O)(=O)O)c2n1`, the “viability change, negative = cytotoxic” value is -13.2% [at 78.9 µM] (inactive).
The same measure, in the same setting: the same measure for `O=C(Cl)c1ccc(F)c(Cl)c1`: -12.3% (inactive).
For the compound `CCCCCCCCS`, the “viability change, negative = cytotoxic” value is 4.74% [at 78.9 µM] (inactive).
In the case of `O=C(O)c1cc(C(=O)O)c(C(=O)O)cc1C(=O)O`, the “viability change, negative = cytotoxic” value is 8.29% (inactive).
In the case of `C[C@@H](O)[C@H]1C(=O)N2C(C(=O)O)=C(S[C@@H]3CN[C@H](CNS(N)(=O)=O)C3)[C@H](C)[C@H]12`, the “viability change, negative = cytotoxic” value was 11% (inactive).
On to `CCCCOC(=O)CC#N`, for which the “viability change, negative = cytotoxic” value was -0.132% [at 78.9 µM] (inactive).
Take `CCc1ccc2c(c1)C(=O)c1ccccc1C2=O`: the “viability change, negative = cytotoxic” value is 1.06% (inactive).
On the same count and under the same terms, the same measure for `CC(C)Oc1ccccc1O`: 6.09% (inactive); for `[O-][n+]1ccc(Cl)cc1`: 5.4% [at 78.9 µM] (inactive).

A further experiment can be described thus: qHTS assay for identifying genotoxic compounds that show differential cytotoxicity against isogenic chicken DT40 cell lines with known DNA damage response pathways - wild type cell line (AID 743012). Also: nearly all actives have a fitted effect of over 60% in size. Also: potency is read from the fitted curve at half-maximal effect. The note with it: DT40 wild type chicken cells viability, CellTiter-Glo, 40 h; series mostly up to 68.4 µM; activity change, negative = cytotoxicity: at the top concentration. The essentials:
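Viability of DNA repair-proficient chicken DT40 cells was assessed by CellTiter-Glo luminescence following 40 h compound exposure at 37 C/5% CO2.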
`COc1cc(C)c(Cc2cnc(N)nc2N)cc1OC`: the Potency was 26.6 µM (active).
As for `OCCOc1cccc(OCCO)c1`, the “activity change, negative = cytotoxicity” value was -11.9% (inactive).
With `CC(C)C/C=C(\C=O)c1ccccc1`, the “activity change, negative = cytotoxicity” value is -2.96% (inactive).
For the compound `CCCCCCCCCCCCCCCCCCCl`, the activity change, negative = cytotoxicity was 14.5% [at 8.52 µM] (inactive).
Still for that read-out and setting: to `CCOC(=O)CC(O)(CC(=O)OCC)C(=O)OCC` belongs -8.34% (inactive).
On to `CCCc1ccc(OC)cc1`, for which the “activity change, negative = cytotoxicity” value is 18.1% [at 95 µM] (inactive).
Still for that read-out and setting: to `CC/C=C/CCO` belongs -6.53% [at 95 µM] (inactive); to `O=C1c2ccccc2C(=O)C1c1ccc2cc(S(=O)(=O)O)cc(S(=O)(=O)O)c2n1`, -24.5% [at 95 µM] (inactive).
Same read-out and setting: the same measure for `C[C@@H](O)[C@H]1C(=O)N2C(C(=O)O)=C(S[C@@H]3CN[C@H](CNS(N)(=O)=O)C3)[C@H](C)[C@H]12`: 1.04% (inactive); for `CCCCOC(=O)CC#N`: -2.64% [at 95 µM] (inactive).
Still for that read-out and setting: the same measure for `CCc1ccc2c(c1)C(=O)c1ccccc1C2=O`: -27.5% (inactive).

Another experiment in a line: qHTS assay for identifying genotoxic compounds that show differential cytotoxicity against isogenic chicken DT40 cell lines with known DNA damage response pathways - Rev3 mutant cell line (AID 743014). Also: nearly all actives have a fitted effect of over 55% in size. Also: potency is read from the fitted curve at half-maximal effect. As to conditions: chicken DT40 Rev3-/- viability, CellTiter-Glo, 40 h; series mostly up to 68.4 µM; activity, negative = cytotoxicity: at the top concentration.
Take `Sc1nc(S)nc(S)n1`: the “activity, negative = cytotoxicity” value is -14.1% (inactive).
On the same count and under the same terms, to `C=CC(O)CCCCC` (configuration not stated) belongs -8.63% (inactive).
As for `COC(=O)/C=C/C(C)=C\C=C\C(C)=C\C=C\C=C(C)\C=C\C=C(C)\C=C\C(=O)O`, the Potency was 54.5 µM (active).
The same measure, in the same setting: to `COC(=O)Cc1cccc2ccccc12` belongs 54.5 µM (active); to `COC=O`, 4.48 µM (active).
Take `Cc1c(N=C=O)cccc1N=C=O`: the “activity, negative = cytotoxicity” value is -3.31% [at 95 µM] (inactive).
The same measure, in the same setting: the same measure for `CCCCCCCCCCCCSCCOCCO`: -6.23% (inactive).
Still for that read-out and setting: to `Clc1ccccc1-c1nc(-c2ccncc2)no1` belongs -15.4% (inactive); to `Cc1nc(C)c(C)nc1C`, 0.446% (inactive).
Take `O=C(OCCCCCOC(=O)c1ccccc1)c1ccccc1`: the Potency was 61.1 µM (active).
Turning to `O=c1c2ccccc2oc2ccccc12`, the Potency was 61.1 µM (active).
On to `C=CC(C)(O)CC/C=C(/C)CCC=C(C)C` (configuration not stated), for which the Potency is 54.5 µM (active).
Consider `O=P(c1ccccc1)(c1ccccc1)c1ccccc1`, for which the Potency is 61.1 µM (active).
On to `CC/C=C\CCO`, for which the “activity, negative = cytotoxicity” value was 8.86% (inactive).
The same measure, in the same setting: to `CCc1c(C)[nH]c2c1C(=O)C(CN1CCOCC1)CC2` (configuration not stated) belongs -0.805% [at 31.4 µM] (inactive).
Take `C=C(C)C(=O)OCCCCCCCCCCOC(=O)C(=C)C`: the Potency was 30.6 µM (active).
Regarding `CC(Cc1ccccc1)(NC(=O)CN)c1ccccc1` (configuration not stated), the “activity, negative = cytotoxicity” value was -11.3% (inactive).
`CC(C)NC(=O)c1ccccc1N`: the “activity, negative = cytotoxicity” value is -11.8% (inactive).
With `CCCCCCC/C=C/C=O`, the “activity, negative = cytotoxicity” value is -25.8% (inactive).
Take `O=c1[nH]nc(-c2ccc([N+](=O)[O-])o2)o1`: the Potency is 19.3 µM (active).
On to `O=C(O)c1ccccc1-n1cc(C(=O)O)c(=O)c2cc(Nc3c(F)cc(F)cc3Cl)c(Cl)cc21`, for which the “activity, negative = cytotoxicity” value is 0.746% (inactive).
The same measure, in the same setting: the same measure for `O=C(Cl)c1ccc(F)c(Cl)c1`: -20% (inactive); for `CCCCCCCCS`: -20.8% [at 95 µM] (inactive).
Same read-out and setting: the same measure for `O=C(O)c1cc(C(=O)O)c(C(=O)O)cc1C(=O)O`: -9.15% (inactive).
`CC(C)Oc1ccccc1O`: the “activity, negative = cytotoxicity” value was -12.3% (inactive).
Take `[O-][n+]1ccc(Cl)cc1`: the “activity, negative = cytotoxicity” value is 1.83% [at 95 µM] (inactive).

For the origin of these results see PubChem BioAssay (Tox21).
